What was measured:
Test in all cases: DAPPL (digital affinity profiling via proximity ligation, sequencing); 10 mM Tris-HCl pH 7.5, 50 mM NaCl, 1 mM DTT, 4% glycerol, room temperature, 30 min; GST-TFs on glutathione beads, 16-mer random dsDNA library, 0.1% formaldehyde crosslink after washing; high values mean tight binding
[1] = biological target: T1, FEV (Homo sapiens, UniProt Q99581 1-238); details: protein: recombinant; tags: N-terminal GST; dsDNA, one strand shown
T1 sequence: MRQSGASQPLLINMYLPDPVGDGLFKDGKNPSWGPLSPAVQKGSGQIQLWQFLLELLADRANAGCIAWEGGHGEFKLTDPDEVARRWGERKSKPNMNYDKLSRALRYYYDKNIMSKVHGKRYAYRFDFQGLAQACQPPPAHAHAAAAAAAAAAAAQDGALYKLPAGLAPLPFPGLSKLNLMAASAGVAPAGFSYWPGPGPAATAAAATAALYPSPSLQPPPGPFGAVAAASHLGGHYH
Summary of the method: (§1)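 Binding signal is each hexamer's read frequency for a factor divided by its frequency in the tag-only sample. The factors were GST-fused human transcription factors from yeast, captured on glutathione beads, DNA-barcoded and pooled with that sample. Pools were incubated with 200 nmole of a random double-stranded 16-mer DNA library in Tris/NaCl/DTT/glycerol buffer at room temperature for 30 min, then washed, crosslinked with 0.1% formaldehyde, proximity-ligated with BsaI/T4 ligase (1 h, 37 °C), PCR-amplified and sequenced on an Illumina NextSeq500.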

[2] = biological target: ETV5 (Homo sapiens, UniProt P41161 1-510); details: protein: recombinant; tags: N-terminal GST; dsDNA, one strand shown
ETV5, sequence (P41161 whole entry): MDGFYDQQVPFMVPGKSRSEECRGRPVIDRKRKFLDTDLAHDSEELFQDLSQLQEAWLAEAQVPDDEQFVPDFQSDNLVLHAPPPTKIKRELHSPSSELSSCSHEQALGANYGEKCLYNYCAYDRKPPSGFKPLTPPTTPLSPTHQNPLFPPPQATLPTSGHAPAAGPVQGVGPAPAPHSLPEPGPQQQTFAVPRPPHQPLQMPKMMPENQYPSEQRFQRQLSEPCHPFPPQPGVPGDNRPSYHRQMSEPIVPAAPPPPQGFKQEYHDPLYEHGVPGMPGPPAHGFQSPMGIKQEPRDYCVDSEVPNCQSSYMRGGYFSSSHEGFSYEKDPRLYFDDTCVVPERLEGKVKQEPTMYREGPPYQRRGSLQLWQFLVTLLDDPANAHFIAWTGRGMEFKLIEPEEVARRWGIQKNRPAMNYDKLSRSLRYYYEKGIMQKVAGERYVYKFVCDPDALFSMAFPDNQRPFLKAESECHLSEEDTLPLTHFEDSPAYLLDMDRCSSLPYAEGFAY
Summary of the method: as §1

[3] = biological target: HSF1 (Homo sapiens, UniProt Q00613 1-529); details: protein: recombinant; tags: N-terminal GST; chain copies: 3; dsDNA, one strand shown
HSF1, sequence (Q00613 whole entry): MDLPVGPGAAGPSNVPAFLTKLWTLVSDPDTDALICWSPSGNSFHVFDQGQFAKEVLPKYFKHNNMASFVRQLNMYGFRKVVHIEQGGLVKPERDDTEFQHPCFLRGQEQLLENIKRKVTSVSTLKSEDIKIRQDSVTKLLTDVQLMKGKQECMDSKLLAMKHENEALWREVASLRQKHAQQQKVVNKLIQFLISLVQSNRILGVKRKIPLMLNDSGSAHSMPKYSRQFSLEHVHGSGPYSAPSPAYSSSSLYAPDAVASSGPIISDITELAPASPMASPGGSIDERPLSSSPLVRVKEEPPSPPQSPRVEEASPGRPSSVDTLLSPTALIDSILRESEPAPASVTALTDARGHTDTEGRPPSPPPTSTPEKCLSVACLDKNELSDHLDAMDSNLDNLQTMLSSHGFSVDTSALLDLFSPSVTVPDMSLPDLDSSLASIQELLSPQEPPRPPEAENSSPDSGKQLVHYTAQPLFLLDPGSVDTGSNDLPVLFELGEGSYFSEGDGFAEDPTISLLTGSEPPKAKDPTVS
Summary of the method: as §1

[4] = biological target: T2, SPIC (Homo sapiens, UniProt Q8N5J4 1-248); details: protein: recombinant; tags: N-terminal GST; dsDNA, one strand shown
T2 sequence: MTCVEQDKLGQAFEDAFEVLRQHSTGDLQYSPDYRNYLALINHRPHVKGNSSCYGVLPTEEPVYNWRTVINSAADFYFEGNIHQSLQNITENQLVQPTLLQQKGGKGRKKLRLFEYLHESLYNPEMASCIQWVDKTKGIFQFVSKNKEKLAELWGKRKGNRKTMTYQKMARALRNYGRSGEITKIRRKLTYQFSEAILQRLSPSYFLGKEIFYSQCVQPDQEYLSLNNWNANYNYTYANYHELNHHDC
Summary of the method: as §1

[5] = biological target: ELF4 (Homo sapiens, UniProt Q99607 1-663); details: protein: recombinant; tags: N-terminal GST; dsDNA, one strand shown
ELF4, sequence (Q99607 whole entry): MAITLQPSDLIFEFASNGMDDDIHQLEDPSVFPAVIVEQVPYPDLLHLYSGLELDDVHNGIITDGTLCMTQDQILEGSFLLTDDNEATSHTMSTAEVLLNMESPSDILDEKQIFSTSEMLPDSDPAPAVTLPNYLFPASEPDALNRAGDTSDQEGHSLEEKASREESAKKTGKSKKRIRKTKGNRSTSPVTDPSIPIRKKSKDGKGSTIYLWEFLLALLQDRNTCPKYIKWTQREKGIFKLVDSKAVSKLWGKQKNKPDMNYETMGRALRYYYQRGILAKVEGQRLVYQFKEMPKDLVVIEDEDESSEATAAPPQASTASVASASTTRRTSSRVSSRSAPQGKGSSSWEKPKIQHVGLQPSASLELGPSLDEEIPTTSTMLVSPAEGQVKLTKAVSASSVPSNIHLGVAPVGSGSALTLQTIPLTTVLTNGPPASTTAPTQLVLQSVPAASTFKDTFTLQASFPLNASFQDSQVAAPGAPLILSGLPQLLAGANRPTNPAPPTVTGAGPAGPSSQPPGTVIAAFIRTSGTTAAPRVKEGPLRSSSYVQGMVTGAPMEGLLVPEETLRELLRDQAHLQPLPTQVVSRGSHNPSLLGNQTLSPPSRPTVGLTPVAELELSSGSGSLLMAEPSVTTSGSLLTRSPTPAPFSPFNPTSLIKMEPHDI
Summary of the method: as §1

[6] = biological target: T3, ELK4 (Homo sapiens, UniProt P28324-2 1-405); details: protein: recombinant; tags: N-terminal GST; dsDNA, one strand shown
T3 sequence: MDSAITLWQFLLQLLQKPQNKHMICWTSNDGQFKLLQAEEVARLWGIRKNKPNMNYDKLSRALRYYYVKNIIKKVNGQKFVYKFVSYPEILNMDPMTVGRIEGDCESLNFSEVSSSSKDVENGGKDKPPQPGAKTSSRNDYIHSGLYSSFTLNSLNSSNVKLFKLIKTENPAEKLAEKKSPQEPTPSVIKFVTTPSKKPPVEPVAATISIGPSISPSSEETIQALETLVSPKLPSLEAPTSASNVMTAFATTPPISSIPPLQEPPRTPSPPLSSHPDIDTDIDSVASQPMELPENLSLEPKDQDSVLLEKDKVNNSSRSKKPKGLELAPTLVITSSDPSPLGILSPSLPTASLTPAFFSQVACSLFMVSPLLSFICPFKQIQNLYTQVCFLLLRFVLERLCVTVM
Summary of the method: as §1

[7] = biological target: T4, ETV2 (Homo sapiens, UniProt O00321 1-342); details: protein: recombinant; tags: N-terminal GST; dsDNA, one strand shown
T4 sequence: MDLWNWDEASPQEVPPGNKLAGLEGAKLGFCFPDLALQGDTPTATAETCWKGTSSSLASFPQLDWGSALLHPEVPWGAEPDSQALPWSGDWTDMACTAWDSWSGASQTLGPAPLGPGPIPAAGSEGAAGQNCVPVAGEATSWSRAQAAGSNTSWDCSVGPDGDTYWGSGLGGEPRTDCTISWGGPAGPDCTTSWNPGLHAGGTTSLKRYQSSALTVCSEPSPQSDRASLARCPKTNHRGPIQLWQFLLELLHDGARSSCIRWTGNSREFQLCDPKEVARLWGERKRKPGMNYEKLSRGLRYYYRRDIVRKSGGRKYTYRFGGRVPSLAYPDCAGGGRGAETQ
Summary of the method: as §1

[8] = biological target: T5, ELF3 (Homo sapiens, UniProt P78545 1-371); details: protein: recombinant; tags: N-terminal GST; dsDNA, one strand shown
T5 sequence: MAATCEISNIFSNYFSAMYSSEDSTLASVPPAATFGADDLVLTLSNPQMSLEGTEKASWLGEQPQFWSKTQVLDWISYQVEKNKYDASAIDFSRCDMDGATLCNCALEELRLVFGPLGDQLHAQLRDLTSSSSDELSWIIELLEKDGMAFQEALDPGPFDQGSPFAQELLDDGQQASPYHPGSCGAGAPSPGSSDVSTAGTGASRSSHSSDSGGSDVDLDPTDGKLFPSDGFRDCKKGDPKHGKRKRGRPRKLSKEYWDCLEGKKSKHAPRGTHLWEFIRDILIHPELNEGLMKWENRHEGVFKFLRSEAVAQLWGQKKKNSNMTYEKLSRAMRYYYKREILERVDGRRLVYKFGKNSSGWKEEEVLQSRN
Summary of the method: as §1

[9] = biological target: CRX (Homo sapiens, UniProt O43186 1-299); details: protein: recombinant; tags: N-terminal GST; dsDNA, one strand shown
CRX, sequence (O43186 whole entry): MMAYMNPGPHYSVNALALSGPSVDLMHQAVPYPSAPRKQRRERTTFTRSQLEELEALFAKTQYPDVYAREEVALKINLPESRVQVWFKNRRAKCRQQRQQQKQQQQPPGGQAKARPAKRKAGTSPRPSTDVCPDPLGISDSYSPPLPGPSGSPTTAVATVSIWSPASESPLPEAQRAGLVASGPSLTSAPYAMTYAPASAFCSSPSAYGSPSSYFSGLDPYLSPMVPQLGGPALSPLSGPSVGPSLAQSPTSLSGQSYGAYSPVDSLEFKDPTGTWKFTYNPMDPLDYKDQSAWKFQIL
Summary of the method: as §1

[10] = biological target: ETV1 (Homo sapiens, UniProt P50549 1-477); details: protein: recombinant; tags: N-terminal GST; dsDNA, one strand shown
ETV1, sequence (P50549 whole entry): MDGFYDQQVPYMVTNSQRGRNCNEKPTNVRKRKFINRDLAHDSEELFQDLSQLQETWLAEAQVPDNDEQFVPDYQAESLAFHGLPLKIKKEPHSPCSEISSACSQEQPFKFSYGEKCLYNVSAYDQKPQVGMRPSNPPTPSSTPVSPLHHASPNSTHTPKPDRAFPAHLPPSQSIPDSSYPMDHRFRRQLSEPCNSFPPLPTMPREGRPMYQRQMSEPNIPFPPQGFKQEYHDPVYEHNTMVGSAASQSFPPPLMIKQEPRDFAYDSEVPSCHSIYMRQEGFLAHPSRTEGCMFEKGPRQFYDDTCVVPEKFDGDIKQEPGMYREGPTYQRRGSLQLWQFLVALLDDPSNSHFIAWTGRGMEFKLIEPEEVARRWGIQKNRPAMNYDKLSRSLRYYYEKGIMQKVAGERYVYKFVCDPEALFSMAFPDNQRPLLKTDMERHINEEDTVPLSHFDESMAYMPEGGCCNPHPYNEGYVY
Summary of the method: as §1

[11] = biological target: T6, ERF (Homo sapiens, UniProt P50548 1-548); details: protein: recombinant; tags: N-terminal GST; dsDNA, one strand shown
T6 sequence: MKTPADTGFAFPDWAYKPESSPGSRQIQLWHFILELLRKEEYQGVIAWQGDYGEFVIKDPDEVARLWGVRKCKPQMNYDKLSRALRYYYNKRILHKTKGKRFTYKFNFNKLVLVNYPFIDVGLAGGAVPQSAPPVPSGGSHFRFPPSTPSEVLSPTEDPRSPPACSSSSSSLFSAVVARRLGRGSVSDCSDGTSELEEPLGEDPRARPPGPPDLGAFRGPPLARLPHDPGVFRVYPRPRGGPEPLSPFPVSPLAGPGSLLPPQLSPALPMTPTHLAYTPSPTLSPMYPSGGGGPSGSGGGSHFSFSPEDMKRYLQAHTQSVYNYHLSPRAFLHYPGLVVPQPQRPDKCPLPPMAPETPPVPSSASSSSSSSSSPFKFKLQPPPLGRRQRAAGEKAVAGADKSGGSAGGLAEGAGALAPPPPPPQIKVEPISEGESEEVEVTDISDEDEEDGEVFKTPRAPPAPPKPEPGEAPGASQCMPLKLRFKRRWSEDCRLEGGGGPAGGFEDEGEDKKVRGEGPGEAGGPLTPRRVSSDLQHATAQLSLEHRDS
Summary of the method: as §1

[12] = biological target: T7, ETV3L (Homo sapiens, UniProt Q6ZN32 1-361); details: protein: recombinant; tags: N-terminal GST; dsDNA, one strand shown
T7 sequence: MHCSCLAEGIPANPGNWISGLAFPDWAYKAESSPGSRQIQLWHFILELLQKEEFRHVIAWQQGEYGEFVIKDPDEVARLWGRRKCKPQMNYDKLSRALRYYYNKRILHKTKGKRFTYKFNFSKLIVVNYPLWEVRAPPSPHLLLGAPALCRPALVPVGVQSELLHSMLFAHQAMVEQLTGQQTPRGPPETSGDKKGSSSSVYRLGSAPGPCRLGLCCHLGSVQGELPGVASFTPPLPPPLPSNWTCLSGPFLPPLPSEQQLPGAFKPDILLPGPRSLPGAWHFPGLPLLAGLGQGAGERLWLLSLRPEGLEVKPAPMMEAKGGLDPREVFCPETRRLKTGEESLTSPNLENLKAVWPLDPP
Summary of the method: as §1

[13] = biological target: T8, ETS2 (Homo sapiens, UniProt P15036 1-469); details: protein: recombinant; tags: N-terminal GST; dsDNA, one strand shown
T8 sequence: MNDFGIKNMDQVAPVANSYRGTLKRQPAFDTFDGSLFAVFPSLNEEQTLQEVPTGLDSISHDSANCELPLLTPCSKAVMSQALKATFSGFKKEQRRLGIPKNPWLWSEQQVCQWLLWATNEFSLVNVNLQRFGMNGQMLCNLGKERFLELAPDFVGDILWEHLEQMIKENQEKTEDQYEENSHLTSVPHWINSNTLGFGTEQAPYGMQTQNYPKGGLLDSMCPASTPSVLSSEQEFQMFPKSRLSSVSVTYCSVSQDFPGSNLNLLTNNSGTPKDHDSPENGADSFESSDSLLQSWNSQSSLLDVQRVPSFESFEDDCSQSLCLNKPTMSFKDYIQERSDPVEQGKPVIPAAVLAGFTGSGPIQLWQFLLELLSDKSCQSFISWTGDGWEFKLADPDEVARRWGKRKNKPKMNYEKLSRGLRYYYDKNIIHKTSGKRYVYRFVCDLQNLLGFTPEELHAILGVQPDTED
Summary of the method: as §1

[14] = biological target: T9, SPDEF (Homo sapiens, UniProt O95238 1-335); details: protein: recombinant; tags: N-terminal GST; dsDNA, one strand shown
T9 sequence: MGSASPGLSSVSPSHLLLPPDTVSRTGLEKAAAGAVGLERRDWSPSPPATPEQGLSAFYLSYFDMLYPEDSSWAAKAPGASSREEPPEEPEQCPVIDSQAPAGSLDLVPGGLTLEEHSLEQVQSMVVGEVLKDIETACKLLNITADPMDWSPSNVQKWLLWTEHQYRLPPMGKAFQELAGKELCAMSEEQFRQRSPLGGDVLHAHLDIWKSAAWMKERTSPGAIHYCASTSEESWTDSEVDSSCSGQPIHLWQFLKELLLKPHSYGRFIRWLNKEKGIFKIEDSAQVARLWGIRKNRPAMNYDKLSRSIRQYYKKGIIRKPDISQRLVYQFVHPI
Summary of the method: as §1

[15] = biological target: T10, ETV7 (Homo sapiens, UniProt Q9Y603 1-341); details: protein: recombinant; tags: N-terminal GST; dsDNA, one strand shown
T10 sequence: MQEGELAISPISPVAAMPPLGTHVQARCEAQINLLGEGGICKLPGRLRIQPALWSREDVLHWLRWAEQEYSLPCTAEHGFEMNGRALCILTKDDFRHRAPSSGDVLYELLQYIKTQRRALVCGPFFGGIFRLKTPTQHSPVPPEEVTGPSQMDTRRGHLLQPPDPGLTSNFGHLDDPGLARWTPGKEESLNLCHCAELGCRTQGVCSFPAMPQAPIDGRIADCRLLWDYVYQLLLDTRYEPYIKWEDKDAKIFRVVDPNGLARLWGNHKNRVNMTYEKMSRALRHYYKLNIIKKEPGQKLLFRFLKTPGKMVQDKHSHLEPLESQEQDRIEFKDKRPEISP
Summary of the method: as §1

[16] = biological target: T11, ELF5 (Homo sapiens, UniProt Q9UKW6-2 1-255); details: protein: recombinant; tags: N-terminal GST; dsDNA, one strand shown
T11 sequence: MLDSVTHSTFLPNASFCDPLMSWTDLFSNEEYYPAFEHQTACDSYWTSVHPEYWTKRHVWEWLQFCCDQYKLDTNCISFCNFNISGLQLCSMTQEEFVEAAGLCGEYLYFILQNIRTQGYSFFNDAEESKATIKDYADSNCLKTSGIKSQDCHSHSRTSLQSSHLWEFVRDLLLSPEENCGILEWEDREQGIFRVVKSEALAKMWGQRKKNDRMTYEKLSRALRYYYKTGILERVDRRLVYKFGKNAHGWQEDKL
Summary of the method: as §1

[17] = biological target: T12, ETV3 (Homo sapiens, UniProt P41162-2 1-143); details: protein: recombinant; tags: N-terminal GST; dsDNA, one strand shown
T12 sequence: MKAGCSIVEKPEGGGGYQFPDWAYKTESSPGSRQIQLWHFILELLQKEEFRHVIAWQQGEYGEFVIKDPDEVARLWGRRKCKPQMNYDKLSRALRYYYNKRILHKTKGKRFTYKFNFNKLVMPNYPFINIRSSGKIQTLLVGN
Summary of the method: as §1

[18] = biological target: ETV6 (Homo sapiens, UniProt P41212 1-452); details: protein: recombinant; tags: N-terminal GST; dsDNA, one strand shown
ETV6, sequence (P41212 whole entry): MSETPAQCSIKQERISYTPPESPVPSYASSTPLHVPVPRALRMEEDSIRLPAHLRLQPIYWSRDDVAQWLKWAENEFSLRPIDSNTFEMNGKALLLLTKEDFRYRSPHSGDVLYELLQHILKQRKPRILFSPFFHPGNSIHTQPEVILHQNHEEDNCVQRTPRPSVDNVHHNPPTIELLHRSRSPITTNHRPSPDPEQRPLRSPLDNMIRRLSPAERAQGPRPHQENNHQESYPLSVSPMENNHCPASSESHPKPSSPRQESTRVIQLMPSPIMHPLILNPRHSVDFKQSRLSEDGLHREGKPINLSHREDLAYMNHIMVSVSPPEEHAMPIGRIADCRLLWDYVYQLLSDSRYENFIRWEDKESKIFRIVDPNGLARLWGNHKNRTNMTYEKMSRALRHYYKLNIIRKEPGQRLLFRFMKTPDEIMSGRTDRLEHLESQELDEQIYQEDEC
Summary of the method: as §1

Sequence: CTATCC
- binding signal [1]: 1.39 fold enrichment (6-mer frequency, TF over GST control)
- binding signal [2]: 1.49 fold enrichment (6-mer frequency, TF over GST control)
- binding signal [3]: 1.25 fold enrichment (6-mer frequency, TF over GST control)
- binding signal [4]: 1.36 fold enrichment (6-mer frequency, TF over GST control)
- binding signal [5]: 1.34 fold enrichment (6-mer frequency, TF over GST control)
- binding signal [6]: 1.56 fold enrichment (6-mer frequency, TF over GST control)
- binding signal [7]: 1.49 fold enrichment (6-mer frequency, TF over GST control)
- binding signal [8]: 1.31 fold enrichment (6-mer frequency, TF over GST control)
- binding signal [9]: 1.31 fold enrichment (6-mer frequency, TF over GST control)
- binding signal [10]: 1.36 fold enrichment (6-mer frequency, TF over GST control)
- binding signal [11]: 1.38 fold enrichment (6-mer frequency, TF over GST control)
- binding signal [12]: 1.4 fold enrichment (6-mer frequency, TF over GST control)
- binding signal [13]: 1.35 fold enrichment (6-mer frequency, TF over GST control)
- binding signal [14]: 1.63 fold enrichment (6-mer frequency, TF over GST control)
- binding signal [15]: 1.46 fold enrichment (6-mer frequency, TF over GST control)
- binding signal [16]: 1.45 fold enrichment (6-mer frequency, TF over GST control)
- binding signal [17]: 1.27 fold enrichment (6-mer frequency, TF over GST control)
- binding signal [18]: 1.32 fold enrichment (6-mer frequency, TF over GST control)

Source: paper PMC7862700, “An all-to-all approach to the identification of sequence-specific readers for epigenetic DNA modifications on cytosine”
